In PubChem BioAssay (NCI):
The panel holds about 83,000 compounds, 20% with a hit somewhere; the sample as a whole holds those more often.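 Step 1: grow cells in 96-well plates. Step 2: add test compound at a single concentration. Step 3: incubate 48 h. Step 4: record percent growth.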 Unmarked numbers belong to inactive results. The source made the active and inactive calls. How the source made its calls: active means growth percent below 10; inactive means the rest.

tested on: MDA-MB-468 breast; test: NCI-60 one-dose screen, 48 h (100 = growth as untreated, 0 = no growth, -100 = all killed); settings: 10 µM unless noted

| SMILES | growth |
| --- | --- |
| CC[C@]12C=CCN3CC[C@]4(C(=C(C(=O)OC)C1)Nc1cc5c(cc14)[C@@H]1[C@H](O5)[C@@H](O)[C@@]4(CC)CC(C(=O)OC)=C5Nc6cc(O)ccc6[C@@]56CCN1C46)C32 (some centres not stated) | -51% (active) |
| O=C(Nc1cccc(C(F)(F)F)c1)N1CCN(c2cc(-c3cn(-c4ccccc4)nc3-c3cccc(O)c3)ccn2)CC1 | 32.5% |
| O=C1CCn2c1c(O)c1ccccc1c2=O | 105% |
| O=C(Cn1cc(CN2C(=O)c3ccc([N+](=O)[O-])cc3C2=O)nn1)Nc1ccccc1Br | 111% |
| O=[N+]([O-])c1ccc(NC(c2ccccc2)c2ccc3cccnc3c2O)cc1 (configuration not stated) | -28.9% (active) |
| COCCn1cc(-c2nc(-c3cccnc3)cs2)c2cc(F)ccc21 | 100% |
| O=c1c2ccccc2c(Br)c(Br)c2ccccc12 | 8.15% (active) |
| COc1ccc(-c2nc(NCCO)[nH]c(=O)c2C#N)cc1 | 112% |
| Cn1cc(-c2nc(-c3c[nH]c4ncccc34)cs2)c2cc(Br)ccc21 | 5.22% (active) |
| O=C(NNC(=O)c1ccc(NC(=O)c2ccccn2)cc1)Nc1ccc([N+](=O)[O-])cc1 | 94.2% |
| Nc1c(C(=O)c2ccc(Cl)cc2)sc(Nc2ccccc2)c1-c1nc2ccccc2s1 | 14.7% |
| CN1CCN(C2=C(Cl)C(=O)c3ccccc3C2=O)CC1 | 57% |
| NC(=O)c1ccc(-c2cccc3c(=O)nc(N4CCOCC4)oc23)cc1 | 105% |
| CN(C1c2ccccc2Oc2ccccc21)S(=O)(=O)c1cc(Cl)ccc1Cl | 18.9% |
| Cn1c(=O)c2c(nc(N3CCCC3)n2C)n(C)c1=O | 99.5% |
| CCCCN(CCCC)CCCNc1c2c(nc3ccc(Cl)cc13)CCCC2 | 114% |
| O=S(=O)(Nc1ccccc1Cl)c1ccc(-c2cnc(C3CC3)o2)cc1 | 6.43% (active) |
| COc1ccc(-c2cncnc2N)cc1OC | 116% |
| O=C(CN1CCN(c2cc(=O)n(-c3ccccc3)c3ccccc23)CC1)Nc1nc(-c2ccc(Cl)cc2)cs1 | 9.61% (active) |

| SMILES | growth |
| --- | --- |
| COc1cc2c(cc1-c1c(C)noc1C)ncc1nc(C3CC3)n([C@H](C)COC(F)F)c12 | 46% |
| O=C(NCCN1CCOCC1)OCc1nc2nc(Cl)nc(N3CCOCC3)c2[nH]1 | 10.1% |
| COc1cc2nc(-c3ccc(C(F)(F)F)cc3)cc(OCCN3CCC(O)CC3)c2cc1OC | 81.1% |
| Cc1csc2ccc(Cl)cc12 | 96.8% |
| C=C1C(=O)O[C@H]2[C@H]1CC/C(COC(=O)N[C@@H](Cc1c[nH]c3ccccc13)C(=O)OC)=C\CC[C@@]1(C)O[C@@H]21 | -16.4% (active) |
| COc1ccc(Cn2cc3c(c2-c2cc(OC)c(OC)c(OC)c2)CCc2cnoc2-3)cc1[N+](=O)[O-] | -1.72% (active) |
| COc1ccc2nc3cc(Cl)ccc3c(N3CCN(c4nccc(NCc5ccccc5)n4)CC3)c2c1 | 15% |
| COc1ccc(/C=C2\Oc3cc(OCCCN4CCCC4)ccc3C2=O)cc1 | 74.1% |
| O=C(Cn1cc(CN2C(=O)c3ccccc3S2(=O)=O)nn1)Nc1cccc(Cl)c1 | 101% |
| O=C1c2ccccc2C(=O)c2c1c(C(=O)NCc1ccccc1)c1ccccn21 | 101% |
| O=S(=O)(NCCNc1nccc(-c2c(-c3cccc(F)c3)nc3sccn23)n1)c1ccc(Br)cc1 | 78.3% |
| CNC(=O)c1cc(Oc2ccc(NC(=O)Nc3ccc(Cl)c(C(C)(C)C)c3)c(F)c2)ccn1 | 7.76% (active) |
| COC1=CC(c2ccc[nH]2)=N/C1=C\c1[nH]c(C)c(C(=O)CCC(=O)Oc2ccc3c(c2)CCC2C3CC[C@]3(C)C(=O)CC[C@@H]23)c1C (some centres not stated) | 76.3% |
| O=c1[nH]c(NCc2nnnn2-c2ccc(Br)cc2)nc2sc3c(c12)CCCC3 | 96.9% |
| Cc1ccc(NC(=O)c2[nH]c(SCCN(C)C)nc2-c2ccc(F)cc2)cc1Nc1ccc2ncn(C)c(=O)c2c1 | 92.1% |
| COc1ccccc1-n1cnc(N)c1C(=O)c1cc(OC)c(OC)c(OC)c1 | 39.3% |
| C#CCOc1cccc(-c2nc(N)nc(Nc3ccccc3SSc3ccccc3Nc3nc(N)nc(-c4cccc(OCC#C)c4)n3)n2)c1 | 73% |
| CCCCC(O)Cn1ncc(C(=O)OCC)c1NC(=O)NCc1ccccc1C(F)(F)F (configuration not stated) | 98.7% |
